Consider 40 molecules from the supplement of paper PMC7184167.

Counter-ions that a name gives are not always drawn.

The subject of the assay is replication-induced senescent mouse newborn dermal fibroblasts (NBF). Briefly: relative cell viability of senescent cells (fraction); higher = less killing of senescent cells. As to conditions: 1 µM; 3 days. The method, then:
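Replication-induced senescent newborn mouse skin fibroblasts (NBFs) in 24-well plates were treated with a Selleck FDA-approved drug library at 1 µM for 3 days.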
For the molecule `C[C@H](CCC(=O)O)[C@H]1CC[C@H]2[C@@H]3[C@@H](O)C[C@@H]4C[C@H](O)CC[C@]4(C)[C@H]3CC[C@]12C` [Ursodiol], the relative cell viability is 0.448. In turn, `COc1cc2ncnc(Nc3ccc(F)c(Cl)c3)c2cc1OCCCN1CCOCC1` [Gefitinib (ZD1839)] displayed a relative cell viability of 1.01. The molecule `CN(C)c1cc(NC(=O)CNC(C)(C)C)c(O)c2c1CC1CC3C(N(C)C)C(=O)C(C(N)=O)=C(O)C3(O)C(=O)C1=C2O` (stereo not given) [Tigecycline] registered a relative cell viability of 0.694. As for `CC(C)(C)NC(=O)[C@H]1CC[C@H]2[C@@H]3CC[C@H]4NC(=O)C=C[C@]4(C)[C@H]3CC[C@]12C` [Finasteride], the figure is 0.942. The same measure for `NC(=O)N1c2ccccc2C=Cc2ccccc21` [Carbamazepine]: 0.859; for `Cc1cccc(Nc2ccncc2S(=O)(=O)NC(=O)NC(C)C)c1` [Torsemide]: 0.965; for `CN/C(=N\CCSCc1nc[nH]c1C)NC#N` [Cimetidine]: 1.01. As for `CN1CCC[C@@H]1CCO[C@](C)(c1ccccc1)c1ccc(Cl)cc1` [Clemastine Fumarate], the figure is 1.07; as for `Cc1cn[nH]c1` [Fomepizole], 1.07; as for `CCC[S+]([O-])c1ccc2[nH]c(NC(=O)OC)nc2c1` (stereo not given) [Albendazole Oxide], 0.993. The molecule `C[C@]1(O)C[C@@H](c2nc(-c3ccc4ccc(-c5ccccc5)nc4c3)c3c(N)nccn32)C1` [Linsitinib (OSI-906)] gave a relative cell viability of 0.445.

In turn, `Nc1ccccc1NC(=O)c1ccc(CNC(=O)OCc2cccnc2)cc1` [Entinostat (MS-275)] yielded a relative cell viability of 0.536.

Molecule `O=c1[nH]cc(F)c(=O)[nH]1` [Fluorouracil (5-Fluoracil, 5-FU)] returned a relative cell viability of 0.0476. In turn, `CN(C)[C@@H](CCOc1cccc2ccccc12)c1ccccc1` [Dapoxetine HCl] gave a relative cell viability of 1.08.

The molecule `CC(C)NCC(O)COc1ccc(CCOCC2CC2)cc1` (stereo not given) [Betaxolol HCl] yielded a relative cell viability of 1.1. `CCCCC(=O)N(Cc1ccc(-c2ccccc2-c2nnn[nH]2)cc1)[C@H](C(=O)O)C(C)C` [Valsartan] came in with a relative cell viability of 0.897. `Cc1ccc(C(=O)N(CCCN)[C@@H](c2nc3cc(Cl)ccc3c(=O)n2Cc2ccccc2)C(C)C)cc1` showed a relative cell viability of 1.13. `CC1Cc2ccccc2N1NC(=O)c1ccc(Cl)c(S(N)(=O)=O)c1` (stereo not given) [Indapamide]: the relative cell viability is 0.965. `CN1CCN(c2ccc3nc(-c4c(N)c5c(F)cccc5[nH]c4=O)[nH]c3c2)CC1` [Dovitinib (TKI-258, CHIR-258)] yielded a relative cell viability of 0.589.

`COc1ccc(/C=C/C(=O)Nc2ccccc2C(=O)O)cc1OC` [Tranilast] came in with a relative cell viability of 1. Molecule `C[C@]12CC[C@@H]3c4ccc(O)cc4C[C@@H](CCCCCCCCC[S+]([O-])CCCC(F)(F)C(F)(F)F)[C@H]3[C@@H]1CC[C@@H]2O` (stereo not given in full) [Fulvestrant] came in with a relative cell viability of 0.971.

With `CCOc1ccc(Cc2cc([C@@H]3O[C@H](CO)[C@@H](O)[C@H](O)[C@H]3O)ccc2Cl)cc1` [Dapagliflozin], the relative cell viability amounted to 1.2. `CC(C)c1nc(CN(C)C(=O)N[C@H](C(=O)N[C@@H](Cc2ccccc2)C[C@H](O)[C@H](Cc2ccccc2)NC(=O)OCc2cncs2)C(C)C)cs1` [Ritonavir] displayed a relative cell viability of 1.15. `COc1ccc(Cl)cc1C(=O)NCCc1ccc(S(=O)(=O)NC(=O)NC2CCCCC2)cc1` [Glyburide (Glibenclamide)]: the relative cell viability stood at 1.02. `C[C@@](Cc1ccc(O)c(O)c1)(NN)C(=O)O` [Carbidopa]: the relative cell viability is 1.05. Turning to `O=C(O)/C=C/c1ccc(Cn2ccnc2)cc1` [Ozagrel], the relative cell viability amounted to 1.02. The same measure for `C[C@](N)(Cc1ccc(O)c(O)c1)C(=O)O` [Methyldopa]: 0.971. As for `Cc1nc2n(c(=O)c1CCN1CCC(c3noc4cc(F)ccc34)CC1)CCCC2O` (stereo not given) [Paliperidone], the figure is 1.04. As for `COC(=O)C1=C(C)NC(C)=C(C(=O)OC(C)C)C1c1cccc2nonc12` (stereo not given) [Isradipine], the figure is 0.977; as for `Cc1cn([C@H]2C=C[C@@H](CO)O2)c(=O)[nH]c1=O` [Stavudine (d4T)], 0.893. Consider `CNCc1ccc(-c2[nH]c3cc(F)cc4c3c2CCNC4=O)cc1`, for which the relative cell viability came to 0.0458. The same measure for `CC(=O)N[C@@H](CS)C(=O)O` [Acetylcysteine]: 0.834; for `O=C(O)c1cc(/N=N/c2ccc(S(=O)(=O)Nc3ccccn3)cc2)ccc1O` [Sulfasalazine]: 1.3. As for `Cc1cn(-c2cc(NC(=O)c3ccc(C)c(Nc4nccc(-c5cccnc5)n4)c3)cc(C(F)(F)F)c2)cn1` [Nilotinib (AMN-107)], the figure is 0.044. The same measure for `COc1cnc(NS(=O)(=O)c2ccc(N)cc2)nc1` [Sulfameter]: 0.763; for `CCn1cc(C(=O)O)c(=O)c2cc(F)c(N3CCN(C)CC3)cc21` [Pefloxacin Mesylate]: 0.993. For the molecule `COCCc1ccc(OCC(O)CNC(C)C)cc1` (stereo not given) [Metoprolol Tartrate], the relative cell viability was 1.1. As to `NC(=O)c1ccc(I)c([N+](=O)[O-])c1` [Iniparib (BSI-201)], the relative cell viability is 0.209. As for `CCCCC[C@H](O)/C=C/[C@H]1[C@H](O)CC(=O)[C@@H]1CCCCCCC(=O)O` [Alprostadil], the relative cell viability was 0.875. In turn, `CO[C@H]1/C=C/O[C@@]2(C)Oc3c(C)c(O)c4c(O)c(c(/C=N/N5CCN(C)CC5)c(O)c4c3C2=O)NC(=O)/C(C)=C\C=C\[C@H](C)[C@H](O)[C@@H](C)[C@@H](O)[C@@H](C)[C@H](OC(C)=O)[C@@H]1C` [Rifampin] yielded a relative cell viability of 1.11.
